Data from the supplement of paper PMC12494721.
Counter-ions that a name gives are not always drawn. A number with no mark means an inactive call.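 The calls were made as follows: for the amine columns active = adjusted P below 0.05 in both replicates with a change the same way and a mean fold change under 0.8 or over 1.25; inactive = the rest.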

The molecules below were run on Clostridium sporogenes DSM 1664 (assay: fold change of Tryptamine concentration vs plate DMSO controls (fold change (ratio)); higher = more amine produced, active = hit call of the paper (significant change in both replicates, either direction)). Settings: incubation time: 27 h, anaerobic, 37 °C.
In short: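 In 80 µL wells, cultures of four gut bacterial strains in mGAM started at OD 0.1 before a 1:1 dilution and grew anaerobically at 37 °C for 27 h. Compounds were added to 20 µM final, except sweeteners at 50 µM final. After extraction of whole cultures with cold acetonitrile/methanol plus 0.1% formic acid and centrifugation, amines were measured by LC–triple-quadrupole MS in dynamic MRM mode against external calibration curves, with within-batch drift correction. Values give fold change over DMSO controls on the same plate, averaged across 2 biological replicates.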
With CC(=O)[C@H]1CC[C@H]2[C@@H]3CC=C4C[C@@H](O)CC[C@]4(C)[C@H]3CC[C@]12C [Pregnenolone] (20 µM) the “fold change of Tryptamine concentration” value was 1.04.
In the case of CC(C(=O)O)c1ccc(N2Cc3ccccc3C2=O)cc1 (stereo unspecified) [Indoprofen] (20 µM), the “fold change of Tryptamine concentration” value was 1.03.
Cc1cc(O)c(C(=O)N[C@@H](C(=O)N[C@@H]2C(=O)N3C(C(=O)O)=C(CSc4nnnn4C)CS[C@H]23)c2ccc(O)cc2)cn1 [Cefpiramide] (20 µM) was tested, and the “fold change of Tryptamine concentration” value was 0.0275 (active).
CC(C)=CCC1C(=O)N(c2ccccc2)N(c2ccccc2)C1=O [Feprazone] (20 µM) was tested, and the “fold change of Tryptamine concentration” value was 1.02.
COC(=O)C1=C(C)NC(C)=C(C(=O)OCCN(C)Cc2ccccc2)C1c1cccc([N+](=O)[O-])c1 (stereo unspecified) [Nicardipine hydrochloride] (20 µM) was tested, and the “fold change of Tryptamine concentration” value was 0.981.
With COCCOC(=O)C1=C(C)NC(C)=C(C(=O)OC(C)C)C1c1cccc([N+](=O)[O-])c1 (stereo unspecified) [Nimodipine] (20 µM) the “fold change of Tryptamine concentration” value was 0.965.
In the case of NS(=O)(=O)c1cc2c(cc1Cl)N=CNS2(=O)=O [Chlorothiazide] (20 µM), the “fold change of Tryptamine concentration” value was 0.97.
For CC(Oc1ccccc1)C(=O)N[C@@H]1C(=O)N2[C@@H]1SC(C)(C)[C@@H]2C(=O)O (stereo partly specified) [Phenethicillin potassium salt] (20 µM), the “fold change of Tryptamine concentration” value was 0.0424 (active).
Cc1ccc(N(CC2=NCCN2)c2cccc(O)c2)cc1 [Phentolamine hydrochloride] (20 µM) was tested, and the “fold change of Tryptamine concentration” value was 1.03.
In the case of CC1(C)O[C@@H]2C[C@H]3[C@@H]4C[C@H](F)C5=CC(=O)CC[C@]5(C)[C@H]4[C@@H](O)C[C@]3(C)[C@]2(C(=O)CO)O1 [Flurandrenolide] (20 µM), the “fold change of Tryptamine concentration” value was 1.08.
In the case of NS(=O)(=O)c1cc2c(cc1C(F)(F)F)NCNS2(=O)=O [Hydroflumethiazide] (20 µM), the “fold change of Tryptamine concentration” value was 0.92.
For Nc1nc(/C(=C/CC(=O)O)C(=O)N[C@@H]2C(=O)N3C(C(=O)O)=CCS[C@H]23)cs1 [Ceftibuten] (20 µM), the “fold change of Tryptamine concentration” value was 1.02.
In the case of O=C(O)Cc1ccc(-c2ccccc2)cc1 [Felbinac] (20 µM), the “fold change of Tryptamine concentration” value was 0.994.
With Nc1nnc(-c2cccc(Cl)c2Cl)c(N)n1 [Lamotrigine] (20 µM) the “fold change of Tryptamine concentration” value was 1.03.
In the case of Nc1nc(=O)c2nc(CNc3ccc(C(=O)N[C@@H](CCC(=O)O)C(=O)O)cc3)cnc2[nH]1 [Folic acid] (20 µM), the “fold change of Tryptamine concentration” value was 1.04.
In the case of Nc1ccc(S(=O)(=O)NC(=O)c2ccccc2)cc1 [Sulfabenzamide] (20 µM), the “fold change of Tryptamine concentration” value was 1.07.
With CCC(=O)O[C@]1(C(=O)SCF)[C@H](C)C[C@H]2[C@@H]3C[C@H](F)C4=CC(=O)C=C[C@]4(C)[C@@]3(F)[C@@H](O)C[C@@]21C [Fluticasone propionate] (20 µM) the “fold change of Tryptamine concentration” value was 0.989.
For CCOC(=O)[C@H](CCc1ccccc1)N[C@@H](C)C(=O)N1[C@H](C(=O)O)C[C@@H]2CCC[C@@H]21 [Ramipril] (20 µM), the “fold change of Tryptamine concentration” value was 0.963.
With CO/N=C(\C(=O)N[C@@H]1C(=O)N2C(C(=O)OCOC(=O)C(C)(C)C)=C(/C=C\c3scnc3C)CS[C@H]12)c1csc(N)n1 [Cefditoren Pivoxil] (20 µM) the “fold change of Tryptamine concentration” value was 0.951.
In the case of NC[C@H]1O[C@H](O[C@H]2[C@H](O[C@@H]3O[C@H](CO)[C@@H](O)[C@H]3O)[C@@H](O)[C@H](N)C[C@@H]2N)[C@H](N)[C@@H](O)[C@@H]1O [Ribostamycin sulfate salt] (20 µM), the “fold change of Tryptamine concentration” value was 1.02.
For Brc1c(NC2=NCCN2)ccc2nccnc12 [Brimonidine L-tartrate] (20 µM), the “fold change of Tryptamine concentration” value was 1.07.
O=c1[nH]cnc2c1ncn2[C@H]1CC[C@@H](CO)O1 [Didanosine] (20 µM) was tested, and the “fold change of Tryptamine concentration” value was 0.992.
With NS(=O)(=O)Cc1noc2ccccc12 [Zonisamide] (20 µM) the “fold change of Tryptamine concentration” value was 1.07.
With CN(C)CCC(c1ccc(Cl)cc1)c1ccccn1 (stereo unspecified) [Chlorpheniramine maleate] (20 µM) the “fold change of Tryptamine concentration” value was 1.05.
For OCC(O)CN1CCN(c2ccccc2)CC1 (stereo unspecified) [Dropropizine] (20 µM), the “fold change of Tryptamine concentration” value was 1.04.
With CC(=O)[C@H]1CC[C@H]2[C@@H]3CCC4=CC(=O)CC[C@]4(C)[C@H]3CC[C@]12C [Progesterone] (20 µM) the “fold change of Tryptamine concentration” value was 1.04.
